Data published in PubChem BioAssay (Tox21).
Unmarked numbers belong to inactive results. Inconclusive results are not listed. Where a call stands in place of a potency, no number is given. Activity calls are given as the source filed them. Unless noted, the call rests on the fitted dose curve; in most records, active means well fitted curve in the direction sought with a large enough effect in the repeat runs; inconclusive means weak or mixed curves; inactive means no such curve, though single readings can be large; an effect the other way counts as inactive or inconclusive.

Legend:
[1] = qHTS assay to identify small molecule agonists of the constitutive androstane receptor (CAR) signaling pathway - cell viability counter screen (AID 1224836); further: nearly all actives have a fitted effect of over 45% in size
How it was run: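 Counter screen multiplexed with the CAR reporter readout: HepG2 cells co-transfected with hCAR and the CYP2B6-2.2kb construct receive a 15-concentration compound series and 0.75 uM PK11195 (final), then CellTiter-Fluor fluorescence is read after 23 h.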

[2] = qHTS assay to identify small molecule antagonists of the constitutive androstane receptor (CAR) signaling pathway - cell viability counter screen (AID 1224837); further: nearly all actives have a fitted effect of over 45% in size
How it was run: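 Viability was measured with CellTiter-Fluor in a HepG2 line carrying stably transfected hCAR and a CYP2B6-2.2kb construct. Cells were exposed for 23 hr at 37 C to 15 compound concentrations with 50 nM CITCO as agonist.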

[3] = qHTS assay to identify small molecule antagonists of the estrogen related receptor signaling pathway with the pleiotropic PPARgamma coactivator (PGC) from Tox21 10K library - cell viability counter screen (AID 1224840; active means well fitted cell-killing curve with a large enough effect in the repeat runs, not every such curve was filed as active; further: nearly all actives have a fitted effect of over 40% in size)
How it was run: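 Multiplexed viability counter screen in the PGC/ERR cell line: cells treated with DMSO-dissolved compounds for 17.5 hours at 37 C, then viability measured as CellTiter-Fluor fluorescence.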

[4] = target: Thyrotropin receptor (Homo sapiens) (UniProt P16473); assay: qHTS assay to identify small molecule agonists of the thyroid stimulating hormone receptor (TSHR) signaling pathway (AID 1224843; calls by dose curve; further: nearly all actives have a fitted effect of over 45% in size)
How it was run: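 A cell-based cAMP HTRF format was run in TSHR-transfected HEK293 cells, 800 per well. Treatment: 30 min, room temperature. Detection: 1 h with labelled cAMP and anti-cAMP cryptate. Concentration-response over 15 points, three replicates.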

[5] = qHTS assay to identify small molecule agonists of the hypoxia (HIF-1) signaling pathway - cell viability counter screen (AID 1224844; calls by dose curve; further: nearly all actives have a fitted effect of over 50% in size)
How it was run: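 Cytotoxicity was measured in parallel with the HRE-driven beta-lactamase readout: after 17 hrs of compound exposure at 37C, HRE-bla ME-180 cells received CellTiter-Glo and luminescence was recorded 30 min later.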

[6] = qHTS assay to identify small molecule agonists of the hypoxia (HIF-1) signaling pathway (AID 1224846; active means well fitted activation curve with a large enough effect in the signal ratio in the repeat runs, not every such curve was filed as active; the % refers to the signal ratio)
How it was run: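 Compounds from the Tox21 10K library, dissolved in DMSO, are tested for induction of a hypoxia response element–controlled beta-lactamase reporter in ME-180 cells. Exposure lasts 17 hrs at 37C after a 5 hr settling period, followed by CCF4-AM FRET substrate.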

[7] = qHTS assay to identify small molecule agonists of H2AX - cell viability counter screen (AID 1224847; calls by dose curve; further: top concentration of the series differs between compounds; nearly all actives have a fitted effect of over 30% in size)
How it was run: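 We seed wild-type CHO-K1 cells overnight, treat them for 3 hr at 37C with compounds in 15-concentration series, and quantify remaining viability by CellTiter-Glo luminescence.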

[8] = qHTS RealTime-Glo MT Cell Viability Assay in HepG2 cells - 24 hour (AID 1224867); further: nearly all actives have a fitted effect of over 50% in size
How it was run: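 Cells + NanoLuc/prosubstrate dispensed (600 cells/well) → 5 h at 37 C/5% CO2 → compounds in DMSO transferred → 40 h incubation at 37 C, luminescence read at 0, 8, 16, 24, 32, 40 h.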

[9] = qHTS RealTime-Glo MT Cell Viability Assay in HEK293 cells - 32 hour (AID 1224868); further: nearly all actives have a fitted effect of over 50% in size; further: potency means the concentration at half of the fitted maximal effect
How it was run: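 Tox21 10K qHTS, HEK293, 600 cells/well, RealTime-Glo reagent co-dispensed with cells; 5 h preincubation, compound by pintool, 37 C, luminescence at 0–40 h.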

[10] = A CellTox Green Cytotoxicity Assay to monitor cytotoxicity in HEK293 cells - 0 hour (AID 1224869); further: nearly all actives have a fitted effect of over 50% in size
How it was run: (§1)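 Cells (HEK293, 600/well) and dye reagent are dispensed together. After 5 h at 37 C, 23 nL compound is pinned in. Plates stay at 37 C for 40 h with fluorescence read at 0h, 8h, 16h, 24h, 32h and 40h.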

[11] = qHTS RealTime-Glo MT Cell Viability Assay in HepG2 cells - 40 hour (AID 1224870); further: nearly all actives have a fitted effect of over 50% in size
How it was run: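 Real-time viability: cells seeded at 600 per well together with NanoLuc and cell-permeant prosubstrate, compounds added after 5 h incubation. Luminescence tracked at 0, 8, 16, 24, 32 and 40 h of exposure.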

[12] = A CellTox Green Cytotoxicity Assay to monitor cytotoxicity in HEK293 cells - 40 hour (AID 1224871); further: nearly all actives have a fitted effect of over 45% in size
How it was run: as §1

[13] = target: Nuclear receptor subfamily 1 group I member 3 (Homo sapiens) (UniProt Q14994); assay: qHTS assay to identify small molecule antagonists of the constitutive androstane receptor (CAR) signaling pathway (AID 1224838);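 further: HepG2 cells stably expressing hCAR with CYP2B6 luciferase reporter stimulated by CITCO; nearly all actives have a fitted effect of over 40% in size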; further: potency means the concentration at half of the fitted maximal effect
How it was run: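 Antagonist mode used CITCO at a final 50 nM to activate CAR in human hepatoma HepG2 cells carrying stable hCAR and a 2.2 kb CYP2B6 promoter-luciferase construct. Compounds were tested at 15 concentrations over 24 h, with luminescence as the end point.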

[14] = target: Nuclear receptor subfamily 1 group I member 3 (Homo sapiens) (UniProt Q14994); assay: qHTS assay to identify small molecule agonists of the constitutive androstane receptor (CAR) signaling pathway (AID 1224839); further: nearly all actives have a fitted effect of over 15% in size; further: potency means the concentration at half of the fitted maximal effect
How it was run: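 A 15-concentration quantitative screen uses HepG2 cells co-transfected stably with human CAR and CYP2B6-2.2kb reporter. Treatment lasts 24 h with 0.75 uM PK11195 final present; ONE-Glo luminescence is the signal.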

[15] = qHTS assay to identify small molecule agonists of H2AX (AID 1224845; active means well fitted activation curve with a large enough effect in the signal ratio in the repeat runs, not every such curve was filed as active; the % refers to the signal ratio; further: potency means the concentration at half of the fitted maximal effect)
How it was run: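 Phospho-H2AX Ser139 measured by HTRF (ex 320 nm; em 665 and 620 nm) after 24 hr antibody incubation. Compounds, 15 concentrations, 0.76% DMSO, were applied to CHO-K1 cells for 3hr at 37C before lysis.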

[16] = qHTS assay to identify small molecule agonists of the estrogen related receptor signaling pathway with the pleiotropic PPARgamma coactivator (PGC) from Tox21 10K library (AID 1224842); further: nearly all actives have a fitted effect of over 15% in size
How it was run: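 Luminescence from One-Glo (30 min, room temperature) measured after PGC/ERR cells had 18 h at 37 C with pinned compound (23 nL in DMSO). Cells had been seeded at 2,000 per well and pre-incubated 6 h.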

[17] = qHTS assay to identify small molecule antagonists of the estrogen related receptor (ERR) signaling pathway from Tox21 library (AID 1224848)
How it was run: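 ERR cell line, 2,000 cells/well. 6 h settle, then compound (DMSO) added; 18 h at 37 C; ONE-Glo luminescence after 30 min RT.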

[18] = qHTS assay to identify small molecule agonists of the estrogen related receptor (ERR) signaling pathway from Tox21 library (AID 1224849; calls by dose curve; further: nearly all actives have a fitted effect of over 15% in size); settings: ERR reporter cell line, ONE-Glo luciferase, 18 h; at 92.4 µM (top of the series) unless noted
How it was run: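 Cells carrying the ERR reporter were plated and allowed to settle for 6 h, exposed to library compounds for 18 h at 37 C, then lysed with ONE-Glo and luminescence measured.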

[19] = qHTS assay to identify small molecule antagonists of the estrogen related receptor signaling pathway with the pleiotropic PPARgamma coactivator (PGC) from Tox21 10K library (AID 1224841; call rule not given here)
How it was run: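 Steps: plate 2,000 PGC/ERR cells per well; incubate 6 h at 37 C with 5% CO2; transfer compounds from DMSO stocks by pin tool; incubate 18 h at 37 C; add One-Glo; measure luminescence 30 min later.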

Sequence of Nuclear receptor subfamily 1 group I member 3 (Homo sapiens) (Q14994 whole entry, looked up): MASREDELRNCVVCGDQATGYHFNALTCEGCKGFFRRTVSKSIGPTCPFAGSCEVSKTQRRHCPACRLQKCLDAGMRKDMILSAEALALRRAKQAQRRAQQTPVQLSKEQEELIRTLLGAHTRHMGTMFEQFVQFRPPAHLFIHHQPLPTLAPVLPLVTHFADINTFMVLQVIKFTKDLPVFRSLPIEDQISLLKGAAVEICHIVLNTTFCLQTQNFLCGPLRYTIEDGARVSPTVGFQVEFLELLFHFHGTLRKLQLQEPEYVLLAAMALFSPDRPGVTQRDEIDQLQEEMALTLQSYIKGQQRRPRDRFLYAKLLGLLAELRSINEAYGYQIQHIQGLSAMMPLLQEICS
Sequence of Thyrotropin receptor (Homo sapiens) (P16473 whole entry, looked up): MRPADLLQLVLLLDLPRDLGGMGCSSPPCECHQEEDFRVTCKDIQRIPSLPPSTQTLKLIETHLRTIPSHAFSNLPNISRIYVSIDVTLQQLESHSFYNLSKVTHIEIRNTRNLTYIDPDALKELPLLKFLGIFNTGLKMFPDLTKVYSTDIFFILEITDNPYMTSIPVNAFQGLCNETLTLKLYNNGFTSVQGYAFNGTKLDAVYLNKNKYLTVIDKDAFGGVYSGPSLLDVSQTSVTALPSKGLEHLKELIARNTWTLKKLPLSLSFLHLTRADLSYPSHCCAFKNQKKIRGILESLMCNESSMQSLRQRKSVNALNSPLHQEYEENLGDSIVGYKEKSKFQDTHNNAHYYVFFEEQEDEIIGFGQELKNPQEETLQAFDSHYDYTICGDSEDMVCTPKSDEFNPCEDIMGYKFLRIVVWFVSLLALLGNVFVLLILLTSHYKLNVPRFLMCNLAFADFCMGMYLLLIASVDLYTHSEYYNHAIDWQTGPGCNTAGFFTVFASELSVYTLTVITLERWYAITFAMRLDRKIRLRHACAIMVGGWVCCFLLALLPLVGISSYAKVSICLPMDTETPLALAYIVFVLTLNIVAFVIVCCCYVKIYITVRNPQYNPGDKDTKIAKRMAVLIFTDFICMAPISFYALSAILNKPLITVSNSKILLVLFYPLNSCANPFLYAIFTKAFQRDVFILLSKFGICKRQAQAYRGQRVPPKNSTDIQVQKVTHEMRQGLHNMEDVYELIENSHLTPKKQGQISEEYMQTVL

For `Cc1ccc2c(Cl)cc(Cl)c(O)c2n1`, the Potency [1] was “inactive”, the Potency [2] was “inactive” and the Potency [3] was “inactive”. The Potency [4] was “inactive”, the Potency [5] was “inactive” and the outcome [6] was “inactive”. The Potency [7] was “inactive”, the outcome [8] was “inactive” and the Potency [9] was “inactive”. The Potency [10] was “inactive”, the Potency [11] was “inactive” and the Potency [12] was “inactive”.

For `O=C(O)c1ccccc1-n1cc(C(=O)O)c(=O)c2cc(Nc3c(F)cc(F)cc3Cl)c(Cl)cc21`, the Potency [1] was “inactive”, the Potency [2] was “inactive” and the Potency [13] was “inactive”. The Potency [14] was “inactive”, the Potency [5] was “inactive” and the Potency [15] was “inactive”. The outcome [6] was “inactive”, the Potency [7] was “inactive” and the outcome [8] was “inactive”. For the same compound, the Potency [9] was “inactive”, the Potency [10] was “inactive” and the Potency [11] was “inactive”. For the same compound, the Potency [12] was “inactive”.

In the case of `COc1ccnc2c1CCCCC2S(=O)c1nc2ccccc2[nH]1` (centres undefined), the Potency [1] is reported as “inactive”, the Potency [2] is reported as “inactive” and the Potency [13] is reported as “inactive”. For the same compound, the Potency [14] was 23.7 µM (active), the Potency [4] was “inactive” and the outcome [8] was “inactive”. The Potency [9] was 7.56 µM (active), the Potency [10] was “inactive” and the Potency [11] was “inactive”. The Potency [12] was “inactive”.

With `CC(C)(C)c1ccc(CCC=O)cc1` the Potency [1] was “inactive”, the Potency [13] was “inactive” and the Potency [14] was “inactive”. For the same compound, the Potency [3] was “inactive”, the Potency [5] was “inactive” and the outcome [6] was “inactive”. For the same compound, the outcome [8] was “inactive”, the Potency [9] was “inactive” and the Potency [10] was “inactive”. For the same compound, the Potency [11] was “inactive” and the Potency [12] was “inactive”.

For `CC1(C)C(=O)NC(=O)N1CO`, the Potency [1] was “inactive”, the Potency [13] was “inactive” and the Potency [14] was “inactive”. For the same compound, the Potency [5] was “inactive”, the Potency [15] was “inactive” and the outcome [6] was “inactive”. The outcome [8] was “inactive”, the Potency [10] was “inactive” and the Potency [11] was “inactive”. For the same compound, the Potency [12] was “inactive”.

For `Nc1nc(Cl)nc2c1ncn2[C@H]1C[C@H](O)[C@@H](CO)O1`, the Potency [1] was “inactive”, the Potency [2] was “inactive” and the Potency [13] was 0.121 µM (active). The Potency [14] was “inactive”, the Potency [3] was “inactive” and the Potency [5] was “inactive”. For the same compound, the Potency [15] was 14.1 µM (active), the Potency [9] was “inactive” and the Potency [10] was “inactive”. The Potency [11] was “inactive” and the Potency [12] was “inactive”.

For `C[Si](C)(C)O[Si](C)(C)O[Si](C)(C)C`, the Potency [1] was “inactive”, the Potency [2] was “inactive” and the Potency [13] was “inactive”. For the same compound, the Potency [14] was “inactive”, the Potency [3] was “inactive” and the Potency [7] was “inactive”. For the same compound, the outcome [8] was “inactive”, the Potency [10] was “inactive” and the Potency [11] was “inactive”. The Potency [12] was “inactive”.

For `O=Cc1ccc(Cl)c([N+](=O)[O-])c1`, the Potency [1] was “inactive”, the Potency [2] was “inactive” and the Potency [13] was “inactive”. For the same compound, the Potency [14] was “inactive”, the Potency [16] was “inactive” and the Potency [4] was “inactive”. The Potency [5] was “inactive”, the outcome [6] was “inactive” and the Potency [7] was “inactive”. The Potency [17] was 54.5 µM (active), the activity change, positive = activation [18] was -38.6% and the outcome [8] was “inactive”. The Potency [10] was “inactive”, the Potency [11] was “inactive” and the Potency [12] was “inactive”.

With `CC(=O)Oc1cccc2c1C(=O)c1c(OC(C)=O)cc(C(=O)O)cc1C2=O` the Potency [13] was “inactive”, the Potency [14] was “inactive” and the Potency [3] was “inactive”. For the same compound, the Potency [19] was 21.1 µM (active), the Potency [16] was “inactive” and the Potency [4] was “inactive”. The Potency [5] was “inactive”, the Potency [7] was “inactive” and the Potency [17] was 23.7 µM (active). The activity change, positive = activation [18] was -46.2% [at 42.5 µM], the outcome [8] was “inactive” and the Potency [9] was “inactive”. The Potency [10] was “inactive”, the Potency [11] was “inactive” and the Potency [12] was “inactive”.

With `O=C(OC1C[C@H]2CC[C@@H](C1)[N+]21CCCC1)C(O)(c1ccccc1)c1ccccc1` (some centres undefined) the Potency [1] was “inactive”, the Potency [2] was “inactive” and the Potency [13] was “inactive”. For the same compound, the Potency [14] was “inactive”, the Potency [3] was “inactive” and the Potency [5] was “inactive”. The Potency [7] was “inactive”, the outcome [8] was “inactive” and the Potency [9] was “inactive”. For the same compound, the Potency [10] was “inactive”, the Potency [11] was “inactive” and the Potency [12] was “inactive”.
